# Assay results published in PubChem BioAssay (NCATS).
# Inconclusive results are not listed. Where a call stands in place of a potency, no number is given. Activity calls are given as the source filed them. Calls follow the shape of the dose curve; as a rule, active = well fitted curve in the direction sought with a large enough effect; inconclusive = small, poorly fitted or top-dose-only effect, or another doubt; inactive = no such curve, though single readings can be large; an effect the other way counts as inactive or inconclusive.
# Target: Aldehyde dehydrogenase, mitochondrial (Homo sapiens) (UniProt P05091)
# Assay: qHTS for Inhibitors of the Aldehyde Dehydrogenase Family (ALDH2) Primary screen (AID 2061308); also: nearly all actives have a fitted effect of over 55% in size
# Settings: ALDH2 enzyme inhibition qHTS, 1536-well; series mostly up to 56 µM
row,Compound,Potency
1,Cc1cc2[nH]c3c(=O)n(Cc4ccccc4F)ncc3c2s1,inactive
2,Cc1c(P(=S)(c2ccccc2)c2ccccc2)c2ccccc2n1C(=O)NCc1ccccc1,inactive
3,CC[C@H]1OC(=O)[C@H](C)[C@@H](O[C@H]2C[C@@](C)(OC)[C@@H](O)[C@H](C)O2)[C@H](C)[C@@H](O[C@@H]2O[C@H](C)C[C@H](N(C)C)[C@H]2O)[C@](C)(O)C[C@@H](C)/C(=N/OCOCCOC)[C@H](C)[C@@H](O)[C@]1(C)O,inactive
4,Cc1cc(C)nc(NC(=S)N2CCN(c3noc4ccccc34)CC2)c1,inactive
5,O=[N+]([O-])c1ccc(CSc2nc3ncc(Br)cc3[nH]2)cc1,inactive
6,COc1ccc(Cn2ncc3c4sc(C)cc4n(C)c3c2=O)cc1,inactive
7,O=[S+]([O-])(c1ccc2c(c1)OCCO2)N1CCN([S+](=O)([O-])c2ccc(F)cc2Br)CC1,inactive
8,Cc1ccc(NS(=O)(=O)c2ccc3ccccc3c2)cc1C,inactive
9,COc1ccc(NS(=O)(=O)c2ccc(C)cc2)c(C(=O)Nc2nc(-c3ccccc3)cs2)c1,inactive
10,Cn1nnnc1Sc1ncnc2scc(-c3ccc4c(c3)OCO4)c12,inactive
11,Cc1ccc(-c2cc(C(=O)Nc3nc4ccccc4s3)c3ccccc3n2)cc1C,inactive
12,O=C(O)C1CCC(C(=O)Nc2ccc([S+](=O)([O-])Nc3nccs3)cc2)CC1 (stereo not given),inactive
13,O=C(Nc1ccccc1)c1cccs1,inactive
14,O=C(Cc1ccc(Cl)c(Cl)c1)Nc1ccc([S+](=O)([O-])Nc2ccc3[nH]ccc3c2)cc1,inactive
15,CC(C)(C)c1ccc(Nc2nc(C#N)nc(NC3CCCC3)n2)cc1,inactive
16,COc1c2c(c(C)c3c1C(=O)OC3)OC1(C)CC(O)C3(O)C(C)(C)OC(=O)CCC3(C)C1C2 (stereo not given),inactive
17,COc1cc(Nc2nc(-c3ccncc3)nc3ccccc23)ccc1NS(C)(=O)=O,inactive
18,Cc1ccc2nc3sc(C(=O)N4CCC(C(N)=O)CC4)cc3cc2c1,inactive
19,Cc1ccc(-c2nc(NCC(=O)Nc3cccc(C(=O)O)c3)c3ccccc3n2)cc1,inactive
20,O=C(CNC(=O)c1ccccc1)OC(C(=O)Nc1cc([N+](=O)[O-])ccc1F)c1ccccc1 (stereo not given),inactive

row,Compound,Potency
1,O=C(Cc1ccccc1)Nc1ccc(S(=O)(=O)Nc2nccs2)cc1,inactive
2,O=S(=O)(Nc1nc(CN2CCOCC2)nc2sc3c(c12)CCC3)c1ccc2c(c1)OCCO2,inactive
3,COc1ccc(-c2nc3ccccc3c(=O)n2Cc2ccccc2)cc1COc1ccc(NC(C)=O)cc1,inactive
4,Fc1cc(Nc2nc(-c3ccncc3)nc3ccccc23)ccc1-c1ccnc(C(F)(F)F)c1,inactive
5,NCCCCNc1ncnc2ccc(-c3ccc4c(c3)OCO4)cc12,inactive
6,Cc1cccc(-n2cnc3cc(C(=O)N4CCN(C)CC4)ccc32)c1,inactive
7,CC(=O)Nc1sc2c(c1-c1ccc3nc[nH]c3c1)CCNC2,inactive
8,Cc1cccc(-n2cnc3cc(C(=O)NC4CCCC4)ccc32)c1,inactive
9,Clc1ccc2ncc(-c3cccc(NC4CCNCC4)n3)n2c1,inactive
10,COc1ccc(C2Nc3ccccc3C(=O)N2Cc2ccccc2)cc1COc1c(C)cccc1C (stereo not given),inactive
11,COc1ccc2c(=O)n3nc(Nc4cccc(N5CCN(C)CC5)c4)sc3nc2c1,inactive
12,c1c[nH]c(CNc2ncnc3ccc(-c4ccc5c(c4)OCO5)cc23)n1,inactive
13,O=C1CCCC2=C1C(c1[nH]ncc1Cl)N=C(Nc1nc3cc([S+](=O)([O-])N4CCOCC4)ccc3o1)N2 (stereo not given),inactive
14,Cc1cc(N[S+](=O)([O-])c2ccc(NC(=O)Cn3c(=O)oc4ccc(Cl)cc43)cc2)no1,inactive
15,Cc1nc(NCc2ccc(-c3ccnc(C(F)(F)F)c3)cc2)c2ccccc2n1,inactive
16,Cc1nc(-c2ccc([S+](=O)([O-])N3CCN([S+](=O)([O-])c4c(F)cccc4F)CC3)s2)cs1,inactive
17,O=C1CCc2cc(S(=O)(=O)Nc3ccc(F)c(Cl)c3)ccc2N1,inactive
18,Cc1ccc(S(=O)(=O)Nc2ccccc2C(=O)Nc2nc(-c3ccccc3)co2)cc1,inactive
19,Cc1ccsc1C1N=C(Nc2nc3ccccc3o2)NC2=C1C(=O)CCC2 (stereo not given),inactive
20,Cc1nnc(-c2cnn(C)c2N)n1Cc1cncn1C,inactive

# Target: Retinaldehyde dehydrogenase 3 (Homo sapiens) (UniProt P47895)
# Assay: qHTS for Inhibitors of the Aldehyde Dehydrogenase Family (ALDH1A3) Primary screen (AID 2061315)
# Settings: ALDH inhibition qHTS; series mostly up to 56 µM
row,Compound,Potency
1,Cc1cc2[nH]c3c(=O)n(Cc4ccccc4F)ncc3c2s1,inactive
2,Cc1c(P(=S)(c2ccccc2)c2ccccc2)c2ccccc2n1C(=O)NCc1ccccc1,inactive
3,CC[C@H]1OC(=O)[C@H](C)[C@@H](O[C@H]2C[C@@](C)(OC)[C@@H](O)[C@H](C)O2)[C@H](C)[C@@H](O[C@@H]2O[C@H](C)C[C@H](N(C)C)[C@H]2O)[C@](C)(O)C[C@@H](C)/C(=N/OCOCCOC)[C@H](C)[C@@H](O)[C@]1(C)O,inactive
4,Cc1cc(C)nc(NC(=S)N2CCN(c3noc4ccccc34)CC2)c1,inactive
5,O=[N+]([O-])c1ccc(CSc2nc3ncc(Br)cc3[nH]2)cc1,inactive
6,COc1ccc(Cn2ncc3c4sc(C)cc4n(C)c3c2=O)cc1,inactive
7,O=[S+]([O-])(c1ccc2c(c1)OCCO2)N1CCN([S+](=O)([O-])c2ccc(F)cc2Br)CC1,inactive
8,Cc1ccc(NS(=O)(=O)c2ccc3ccccc3c2)cc1C,inactive
9,COc1ccc(NS(=O)(=O)c2ccc(C)cc2)c(C(=O)Nc2nc(-c3ccccc3)cs2)c1,inactive
10,Cn1nnnc1Sc1ncnc2scc(-c3ccc4c(c3)OCO4)c12,inactive
11,Cc1ccc(-c2cc(C(=O)Nc3nc4ccccc4s3)c3ccccc3n2)cc1C,inactive
12,O=C(O)C1CCC(C(=O)Nc2ccc([S+](=O)([O-])Nc3nccs3)cc2)CC1 (stereo not given),inactive
13,O=C(Nc1ccccc1)c1cccs1,inactive
14,O=C(Cc1ccc(Cl)c(Cl)c1)Nc1ccc([S+](=O)([O-])Nc2ccc3[nH]ccc3c2)cc1,inactive
15,CC(C)(C)c1ccc(Nc2nc(C#N)nc(NC3CCCC3)n2)cc1,inactive
16,COc1c2c(c(C)c3c1C(=O)OC3)OC1(C)CC(O)C3(O)C(C)(C)OC(=O)CCC3(C)C1C2 (stereo not given),inactive
17,COc1cc(Nc2nc(-c3ccncc3)nc3ccccc23)ccc1NS(C)(=O)=O,inactive
18,Cc1ccc2nc3sc(C(=O)N4CCC(C(N)=O)CC4)cc3cc2c1,inactive
19,Cc1ccc(-c2nc(NCC(=O)Nc3cccc(C(=O)O)c3)c3ccccc3n2)cc1,inactive
20,O=C(CNC(=O)c1ccccc1)OC(C(=O)Nc1cc([N+](=O)[O-])ccc1F)c1ccccc1 (stereo not given),inactive

row,Compound,Potency
1,O=C(Cc1ccccc1)Nc1ccc(S(=O)(=O)Nc2nccs2)cc1,inactive
2,O=S(=O)(Nc1nc(CN2CCOCC2)nc2sc3c(c12)CCC3)c1ccc2c(c1)OCCO2,inactive
3,COc1ccc(-c2nc3ccccc3c(=O)n2Cc2ccccc2)cc1COc1ccc(NC(C)=O)cc1,inactive
4,Fc1cc(Nc2nc(-c3ccncc3)nc3ccccc23)ccc1-c1ccnc(C(F)(F)F)c1,inactive
5,NCCCCNc1ncnc2ccc(-c3ccc4c(c3)OCO4)cc12,inactive
6,Cc1cccc(-n2cnc3cc(C(=O)N4CCN(C)CC4)ccc32)c1,inactive
7,CC(=O)Nc1sc2c(c1-c1ccc3nc[nH]c3c1)CCNC2,inactive
8,Cc1cccc(-n2cnc3cc(C(=O)NC4CCCC4)ccc32)c1,inactive
9,Clc1ccc2ncc(-c3cccc(NC4CCNCC4)n3)n2c1,inactive
10,COc1ccc(C2Nc3ccccc3C(=O)N2Cc2ccccc2)cc1COc1c(C)cccc1C (stereo not given),inactive
11,COc1ccc2c(=O)n3nc(Nc4cccc(N5CCN(C)CC5)c4)sc3nc2c1,inactive
12,c1c[nH]c(CNc2ncnc3ccc(-c4ccc5c(c4)OCO5)cc23)n1,inactive
13,O=C1CCCC2=C1C(c1[nH]ncc1Cl)N=C(Nc1nc3cc([S+](=O)([O-])N4CCOCC4)ccc3o1)N2 (stereo not given),inactive
14,Cc1cc(N[S+](=O)([O-])c2ccc(NC(=O)Cn3c(=O)oc4ccc(Cl)cc43)cc2)no1,inactive
15,Cc1nc(NCc2ccc(-c3ccnc(C(F)(F)F)c3)cc2)c2ccccc2n1,inactive
16,Cc1nc(-c2ccc([S+](=O)([O-])N3CCN([S+](=O)([O-])c4c(F)cccc4F)CC3)s2)cs1,inactive
17,O=C1CCc2cc(S(=O)(=O)Nc3ccc(F)c(Cl)c3)ccc2N1,inactive
18,Cc1ccc(S(=O)(=O)Nc2ccccc2C(=O)Nc2nc(-c3ccccc3)co2)cc1,inactive
19,Cc1ccsc1C1N=C(Nc2nc3ccccc3o2)NC2=C1C(=O)CCC2 (stereo not given),inactive
20,Cc1nnc(-c2cnn(C)c2N)n1Cc1cncn1C,inactive
